Compound activity (PubChem BioAssay)
FBW7 act = human FBW7 E3 ligase activation, primary screen; Q969H0; AlphaScreen FBW7–phospho-cyclin E peptide binding, activator screen; normalized activity (activation), % at 26.1 µM; hit rate 0.13% among 650,000; AID 1259310; in the data active = normalized activity above about 1.9%;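 also: purified mutant Fbw7 with reduced substrate affinity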
TEAD-YAP inh = TEAD-YAP interaction inhibition; AID 1259422; inhibition, % at 9.12 µM; HEK-TIYL cells, TEAD-Gal4/YAP UAS-luciferase luminescence; hit rate 1.4% among 640,000; in the data active = inhibition above about 32%
MITF primary = human MITF inhibition, primary screen; AlphaScreen MITF homodimerization, bead proximity signal; hit rate 0.91% among 650,000; inhibition, % at 2.6 µM; in the data active = inhibition above about 50%
GPR151 activ = activates the human receptor GPR151; Q8TDV0; PathHunter beta-arrestin GPR151 cells, luminescence; activation, % at 11.2 µM; hit rate 1% among 650,000; AID 1508602; in the data active = activation above about 4.9%
GPR151 confirm = confirmation of human GPR151 activators; shares compounds with GPR151 activ; GPR151 PathHunter beta-arrestin cells, luminescence, 90 min; % of EA-reagent control over plate median; activation, % at 11.2 µM; 6,700 tested, under 10 active;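 active = mean percent activation across replicates above the confirmation screen cutoff of 4.91%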
GPR119 ag = GPR119 activation, counter-screen for GPR151 activators. activation, % at 11.2 µM. hit rate 0.3% among 6,700. shares compounds with GPR151 activ. GPR119 PathHunter beta-arrestin cells, luminescence, 90 min; 0 = compound-well median, 100 = enzyme-acceptor control;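 active = mean percent activation in the counterscreen above 29.09%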;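 also: counterscreen on off-target GPR119 to flag nonselective hits from the GPR151 activator screen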
Target sequence (Q8TDV5 whole entry, looked up): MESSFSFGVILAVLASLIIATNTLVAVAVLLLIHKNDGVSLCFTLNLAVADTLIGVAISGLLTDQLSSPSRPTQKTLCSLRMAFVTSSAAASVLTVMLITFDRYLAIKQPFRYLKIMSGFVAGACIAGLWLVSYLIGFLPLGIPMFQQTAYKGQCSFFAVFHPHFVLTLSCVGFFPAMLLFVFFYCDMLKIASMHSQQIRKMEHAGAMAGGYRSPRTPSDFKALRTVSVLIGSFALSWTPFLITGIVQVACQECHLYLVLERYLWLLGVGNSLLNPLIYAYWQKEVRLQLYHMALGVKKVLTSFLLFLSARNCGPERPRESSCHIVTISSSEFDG
Large screens that a line does not name were inactive (follow-up assays come after a bar, where shown). Only some compounds are listed: those with a hit (about 3.5% of all), similar ones and a draw of the others.

O=C(Nc1nnc(S(=O)(=O)N2CCCCC2)s1)C12CC3CC(CC(C3)C1)C2	GPR151 activ 5.5 | GPR151 confirm inactive | GPR119 ag inactive
CCOC(=O)c1c(-c2ccccc2)oc2ccc(OCc3ccc(C(=O)OC)cc3)cc12	GPR151 activ 11.9 | GPR151 confirm inactive | GPR119 ag inactive
C=CCc1ccccc1OCCOCCNCCOC	none
Cc1cc(C)nc(N2CCCC(C(=O)Nc3ccc(Br)cc3)C2)n1 (stereo unspecified)	none
CC(C)CCN1CCNC(=O)C1CC(=O)N(Cc1nccn1C)C(C)C (stereo unspecified)	GPR151 activ 5.8 | GPR151 confirm inactive | GPR119 ag inactive
CC1(C)C(=O)C2(C(=O)Nc3ccccc3Br)CCC1C2 (stereo unspecified)	GPR151 activ 17 | GPR151 confirm inactive | GPR119 ag inactive
Cc1ccc(-c2noc(CN(C(=O)Cc3ccc([N+](=O)[O-])cc3)C(C)C)n2)cc1	none
COc1ccc(/C=C2\C(=O)N(c3cccc(Cl)c3)N=C2C)cc1[N+](=O)[O-]	none
COc1ccc(CNC(=O)CCCn2cccc2)cc1	GPR151 activ 8.2 | GPR151 confirm inactive | GPR119 ag inactive
COc1ccc(C(=O)N/C(=C\c2cccc([N+](=O)[O-])c2)C(=O)Nc2ccc(Br)cc2)cc1Br	none
O=C(CSc1nnnn1C1CCCCC1)c1ccccc1	none
CC(C)(C)c1csc2ncc(C(=O)NOCc3ccc4c(c3)OCOC4)c(=O)n12	none
O=C(CSc1ccnc(=O)[nH]1)Nc1ccc(F)cc1	none
COc1ccc(NC(=O)CN2C(=O)C(c3ccccc3)Oc3cccnc32)cc1OC (stereo unspecified)	GPR151 activ 6.3 | GPR151 confirm inactive | GPR119 ag inactive
CCOC(=O)C1CCCN(c2ccc(NC(=O)c3snc4c(=O)[nH]cnc34)cc2)C1 (stereo unspecified)	GPR151 activ 7.4 | GPR151 confirm inactive | GPR119 ag inactive
O=C(CN1CCC(N2CCCCC2)CC1)NC(c1ccccc1)c1ccccc1	none
CCc1nn(CC(=O)N2CCCC2)c(=O)c2cc3ccsc3n12	none
COc1ccccc1-c1ccc(=O)n(CC(=O)Nc2ccc(Br)cc2)n1	GPR151 activ 9.6 | GPR151 confirm inactive | GPR119 ag inactive
COc1cc(Br)cc(/C=N/NC(=O)CNc2ccccc2C)c1O	GPR151 activ 5.9 | GPR151 confirm inactive | GPR119 ag inactive
O=C1N(C2Cc3ccccc3C2)C[C@@H]2C[C@@H](c3cccc(-n4cccn4)c3)N3CCC[C@@]123	GPR151 activ 6.3 | GPR151 confirm inactive | GPR119 ag inactive
CCN(CC)S(=O)(=O)c1cccc(N=C2N=C(N)c3ccccc32)c1	none
COc1ccc(CCNc2ncnc3nc(-c4cccc(N)c4)[nH]c23)cc1	GPR151 activ 5.2 | GPR151 confirm inactive | GPR119 ag inactive
CCn1c(=O)n(Cc2ccc3c(c2)OCO3)c(=O)c2ncccc21	none
Cc1cccnc1NS(=O)(=O)c1ccc(CN2C(=O)c3cccnc3C2=O)cc1	GPR151 activ 6.0 | GPR151 confirm inactive | GPR119 ag inactive
CCn1c2ccccc2c2cc(CN3CCN(C(=O)c4ccccc4)CC3)ccc21	none
CCOC(=O)N1CCN(CCC(=O)Nc2ccccc2F)CC1	none
COc1ccc(CCc2nnc(CCC(=O)NCc3ccccc3F)o2)cc1	none
COc1ccc(Cl)cc1/C=C/c1[nH]c(=O)[nH]c(=O)c1[N+](=O)[O-]	GPR151 activ 7.3 | GPR151 confirm inactive | GPR119 ag inactive
Cc1nc(NCC2CC2)sc1-c1ccn(-c2cccc(F)c2)n1	GPR151 activ 5.8 | GPR151 confirm inactive | GPR119 ag inactive
Cc1ccc(F)cc1NC(=O)c1ccc(C#N)cc1F	none
CCOc1ccc(NC(=O)COc2ccc(C3C(C#N)=C(N)Oc4n[nH]c(C)c43)cc2)cc1 (stereo unspecified)	none
COc1ccccc1N1CCN(C(=O)C23CC4CC(CC(NC(C)=O)(C4)C2)C3)CC1	none
O=C(Cn1c(-c2cccnc2)nc2ccccc21)N1CCCCCC1	GPR151 activ 5.6 | GPR151 confirm inactive | GPR119 ag inactive
Cc1ccc(-c2cc(C(=O)Nc3cccnc3)c3cc(Br)ccc3n2)o1	GPR151 activ 6.5 | GPR151 confirm inactive | GPR119 ag inactive
CCCCn1c(C)c(Cc2ccccc2)[nH]c1=O	GPR151 activ 6.1 | GPR151 confirm inactive | GPR119 ag inactive
O=S(=O)(c1ccc(-c2csc(Nc3ccc(Cl)c(Cl)c3)n2)cc1)N1CCCC1	none
